Bioassay records as filed in PubChem.
DT40 TDP1 no CPT: qHTS for Inhibitors of human tyrosyl-DNA phosphodiesterase 1 (TDP1): qHTS in cells in absence of CPT | DT40 Tdp1-/- hTDP1 cells, no CPT, ATP luminescence, 48 h | Potency, µM (series often up to 46.2 µM), without a hit: at the top dose activity change, negative = growth inhibition, hits mostly inhibitors | hit rate 15% among 420,000; note: potency is the fitted concentration of half-maximal effect; nearly all actives have a fitted effect of over 55% in size
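Readout: luminescence from CellTiter-Glo after 30 min in the dark at RT. Cells: DT40 Tdp1-/- with stable hTDP1, 400/well. Exposure: compounds alone, ≥48 hr, 37 °C.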
Six1-Eya2 inh: blocks human Six1 binding to Eya2 | Q15475+O00167 | AlphaScreen GST-Six1/His-Eya2 binding, biochemical; stronger effect = lower value | activity change, % (no concentration beside the values) | hit rate 0.56% among 360,000; in the data active = activity change below about -65%; inconclusive = mostly about -30% to -63%
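Six1/Eya2 binding was read as AlphaScreen signal after compounds were pinned into GST-Six1 plus His-tagged Eya2 (5X stock 250/500 nM) in pH 8.0 Tris/NaCl/TCEP buffer, beads added, then incubated 1 h, 37 C, dark.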
DT40 TDP1 CPT: DT40-hTDP1 cell growth loss with CPT; chicken DT40 Tdp1-/-;hTDP1 cells + 20 nM CPT, ATP luminescence, 48 h; Potency, µM (doses to about 46.2 µM), inactives show at the top dose activity change, negative = growth inhibition, actives largely listed as inhibitors; hit rate 12% among 420,000; note: potency is the fitted concentration of half-maximal effect; nearly all actives have a fitted effect of over 55% in size
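Chicken DT40 Tdp1-/- cells stably complemented with human TDP1 were seeded at 400 cells/well in medium containing 20 nM camptothecin, exposed to pin-transferred compounds, and grown at 37 °C for at least 48 hr. Viability was read as ATP luminescence.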
TDP1 block: inhibitors of human tyrosyl-DNA phosphodiesterase TDP1 | Q9NUW8 | recombinant TDP1, AlphaScreen DNA substrate cleavage | Potency, µM (doses to about 130 µM), inactives show top-dose activity change, negative = inhibition, actives largely listed as inhibitors | hit rate 0.28% among 350,000; note: potency is the fitted concentration of half-maximal effect; nearly all actives have a fitted effect of over 40% in size
Target sequence (Q9NUW8 whole entry, looked up): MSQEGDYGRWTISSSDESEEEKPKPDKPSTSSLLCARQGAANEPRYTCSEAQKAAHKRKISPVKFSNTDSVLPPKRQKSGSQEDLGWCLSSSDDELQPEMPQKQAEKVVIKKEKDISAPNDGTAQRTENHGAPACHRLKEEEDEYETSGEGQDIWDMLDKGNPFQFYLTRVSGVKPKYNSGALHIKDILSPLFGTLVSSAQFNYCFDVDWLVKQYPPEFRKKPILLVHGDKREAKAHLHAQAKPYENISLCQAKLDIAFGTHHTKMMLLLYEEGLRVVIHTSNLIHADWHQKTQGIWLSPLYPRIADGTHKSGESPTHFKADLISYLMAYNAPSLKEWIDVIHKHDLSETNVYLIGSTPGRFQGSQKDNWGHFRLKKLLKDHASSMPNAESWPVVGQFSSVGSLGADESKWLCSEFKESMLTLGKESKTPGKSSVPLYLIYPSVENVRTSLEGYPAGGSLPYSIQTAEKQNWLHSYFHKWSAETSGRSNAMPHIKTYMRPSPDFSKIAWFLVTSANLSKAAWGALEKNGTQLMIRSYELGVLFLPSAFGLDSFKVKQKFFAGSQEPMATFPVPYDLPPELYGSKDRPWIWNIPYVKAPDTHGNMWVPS
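E. coli-derived human Tdp1, 1 nM final. Cpd preinc 15 min RT; substrate 15 nM final, 5 min RT; AS bead mix 10 ug/ml final, 10 min RT. Signal loss = tyrosine-FITC cleavage. No-enzyme wells = max signal.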
CtBP-E1A inh: CtBP/E1A binding inhibition | AlphaScreen GST-E1A/His-CtBP binding, 1536-well; stronger effect = lower value | activity change, % (no concentration beside the values) | hit rate 0.49% among 340,000; in the data active = activity change below about -65%; inconclusive = mostly about -30% to -63%
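AlphaScreen with 125 nM GST-E1A and 125 nM His-CtBP (5X stocks) in Tris pH 8.0, 300 mM NaCl, BSA, Tween 20, TCEP. Compounds preincubated 2 h at 37 deg C, then glutathione donor/nickel acceptor beads added for 1 h at 37 deg C in dark.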
IL1B secr inh: blocks inflammasome-driven IL-1 beta release; THP-1 LPS/ATP IL-1B secretion, AlphaLISA, 16 h; stronger effect = lower value; activity change, % at 57.5 µM; hit rate 4.7% among 360,000; AID 743279; in the data active = activity change below about -50%; inconclusive = mostly about -30% to -49%
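Secreted IL-1B measured by AlphaLISA bead assay after 16 h compound exposure of THP-1 cells; compounds (final up to 57.5 uM) added 1 h before LPS (250 ng/mL) and ATP (1.25 mM) stimulation; lower signal means less secretion.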
Active calls of the source: *; ? = inconclusive; · = not tested or not shown; [ ] = another dose, or the depositor's remark. The list is not random: actives were taken first. Their share in the collection is about 18%. Unless noted, calls come from the whole dose curve; as a rule, active = well fitted curve in the direction sought with a large enough effect; inconclusive = small, poorly fitted or top-dose-only effect, or another doubt; inactive = no such curve, though single readings can be large; an effect the other way counts as inactive or inconclusive. % is set by controls: 0 for no effect and ±100 for the full control effect.

SMILES	DT40 TDP1 no CPT	Six1-Eya2 inh	DT40 TDP1 CPT	TDP1 block	CtBP-E1A inh	IL1B secr inh
COc1ccc(C(=S)NCS(=O)(=O)c2ccc(C)cc2)cc1	?	13	?	11%	4	-100*
COCOc1ccc(OC)cc1C(=O)C1O[C@H]1c1ccc(OC)c(Br)c1 (stereo not given in full)	·	·	·	-4%	·	·
COc1ccc(C(=O)NNC(=O)CSc2nnnn2-c2cc(OC)cc(OC)c2)cc1	-29%	14	-7%	·	0	-26
Cc1ccc(S(=O)(=O)c2nc(S(=O)(=O)c3ccc(C)cc3)c(NCCCOC(C)C)s2)cc1	16µM*	·	?	-5%	·	·
CCOC(=O)c1sc(=NC(=O)c2ccc(S(=O)(=O)N(C)c3ccccc3)cc2)n(C)c1C	1%	2	2%	-3%	-1	20
Cc1ncoc1C(=O)Nc1ncc([N+](=O)[O-])s1	?	-20	?	·	0	4
Cc1cc(C)cc(NC(=O)CCc2c(C)nc3c4cccnc4nn3c2C)c1	18µM*	·	-26%	6%	·	·
O=C(COC(=O)c1cc(S(=O)(=O)N2CCOCC2)ccc1F)NC1CCCCC1	2%	4	1%	2%	-2	7
O=C(CCn1c(=O)c2cccn2c2ccc(F)cc21)NCCc1ccc(Cl)cc1	15µM*	·	?	3%	·	·
CCOc1cc(NC(=O)c2ccco2)c(OCC)cc1NC(=O)CCc1ccc(OC)cc1	·	·	·	-4%	·	·
CCOC(=O)N1CCN(C(=O)c2cn(CC)c3ccc(S(=O)(=O)N4CCOCC4)cc3c2=O)CC1	4%	-4	-12%	3%	·	-12
Cc1cccc(-c2nc(C(N)=O)c3c(n2)n(-c2ccc4c(c2)OCO4)c(=O)n3C)c1	1.8µM*	·	?	6%	·	·
CC(=O)c1ccc2c(c1)c(C#N)c1ccccc1[n+]2[O-]	18µM*	11	13µM*	·	-21	7
CCCCCCN1C[C@@H](n2cc(C3CC3)nn2)[C@H](O)C[C@@H]1c1ccc(OC)cc1	15µM*	-3	18µM*	·	-3	?
c1ccc(-c2onc(-c3ccco3)c2-c2ccc3[nH]ccc3c2)cc1	?	-4	7.9µM*	·	-6	-11
COc1ccc(F)cc1C(=O)C1CCCN(C(=O)CCN2CCCCO2)C1 (stereo not given)	-26%	8	-17%	·	·	2
CCCSc1nc(=S)n(Cc2ccccc2)c(C)c1C(C)=O	23µM*	-6	-20%	11%	-1	-3
CCOC(=O)c1sc(NC(=O)CN(CC)CC)c(C(=O)OCC)c1C	?	4	-21%	-2%	9	-23
COc1cccc(NC(=O)[C@@H](NC(=O)N2CCn3c2nc2ccccc23)C(C)C)c1	13µM*	-6	-13%	6%	-3	5
CC(NC(=O)COC(=O)/C=C/c1ccc([N+](=O)[O-])cc1)c1ccccc1 (stereo not given)	-8%	-30	-4%	1%	?	11
Cn1c(CN2CCOCC2)nc2cc(NC(=O)c3ccccc3Cl)ccc21	-15%	-2	-14%	0%	1	8
Cc1coc2c(C)c3oc(=O)c(CCC(=O)N[C@H](C(=O)O)C(C)C)c(C)c3cc12	-13%	?	9%	·	?	-1
COc1ccc(C(C)=O)cc1CSc1nc(Nc2ccc(F)c(F)c2)c2ccccc2n1	23µM*	·	?	3%	·	·
CC(C)c1ccc(OCC(O)CN2CCN(c3ccc(F)cc3)CC2)cc1 (stereo not given)	?	·	?	-7%[12.3 µM]	·	·
Clc1ccc(-n2nnnc2SCc2c(-c3ccccc3)nc3sccn23)cc1	13µM*	7	?	7%	-2	-21
SMILES	DT40 TDP1 no CPT	Six1-Eya2 inh	DT40 TDP1 CPT	TDP1 block	CtBP-E1A inh	IL1B secr inh
CCOc1cccc(/C=N/N2C(C)CCCC2C)c1O (stereo not given)	5%	-6	-9%	·	2	0
COc1cc(CNc2ccc3[nH]c(=O)[nH]c3c2)ccc1OCc1ccccc1F	16µM*	-26	21µM*	5%	-27	?
Cc1ccc(C)c(-c2nnc(NC(=O)Cc3ccc(F)cc3)o2)c1	10µM*	2	12µM*	3%	·	-11
CCOc1c(Cl)cc(CNc2ccc3[nH]c(=O)[nH]c3c2)cc1OC	?	·	23µM*	9%	·	·
CN(CCC#N)C(=O)COC(=O)c1c2c(nc3ccccc13)/C(=C/c1ccco1)CC2	?	?	?	·	-13	-58*
CCN1CCCC1CNC(=O)C(=O)NC(C)C (stereo not given)	1%	7	9%	6%	2	17
O=C1CCCC(=O)N1c1ccc(F)cc1	1%	7	19%	·	2	-14
O=C(CN1CCCN(S(=O)(=O)c2ccc(F)cc2)CC1)Nc1cccc(F)c1	?	-6	?	5%	1	-8
CCOc1ccc(OCCC(=O)N(CCCOC)c2c(N)n(Cc3ccccc3)c(=O)[nH]c2=O)cc1	-21%	0	16%	·	8	-17
COc1ccc(Cl)cc1NC(=O)N1CC(=O)Nc2sc3c(c2C1c1ccccc1)CCCC3 (stereo not given)	?	·	?	0%	·	·
O=C1/C(=C/c2ccccc2)SC(=S)N1CC(=O)N1CCCCC1c1cccnc1 (stereo not given)	16µM*	-19	15µM*	10%	-23	-24
CCOC(=O)Cc1cc(C(=O)Nc2ccc(Br)cc2)sc1-c1ccc(C)cc1	21µM*	·	?	-3%	·	·
COc1ccc(N2CCN(C(=O)c3ccccc3Br)CC2)c([N+](=O)[O-])c1	15µM*	-16	?	-5%	-24	-61*
Cc1ccc(CN2CCNC(=O)C2CC(=O)N(C)C(C2CC2)C2CC2)o1 (stereo not given)	-4%	-2	-21%	3%	7	3
CCc1cccc(N(C(=O)c2csnn2)C(C(=O)NC(C)(C)C)c2ccccn2)c1 (stereo not given)	5%	0	-3%	2%	-3	-56*
CCCCCSc1nnc2c(n1)OC(c1ccc(C)s1)N(C(C)=O)c1ccccc1-2 (stereo not given)	8.2µM*	·	18µM*	6%	·	·
OC(c1cccc(Cl)c1)c1nccc2ccccc12 (stereo not given)	-9%	3	-23%	·	4	0
